The values below come from PubChem BioAssay AID504834 (National Center for Advancing Translational Sciences (NCATS), 2011).

Screen size: about 320,000 compounds; about 22,000 (6.9%) were called active. About 27% were inconclusive and are not listed. For the sample, actives were picked, then their nearest neighbours and some compounds at random. A number with no mark means an inactive call. Calls follow the shape of the dose curve; as a rule, active = well fitted inhibition curve with a large enough effect; inconclusive = small, poorly fitted or top-dose-only effect, or another doubt; inactive = no such curve, though single readings can be large or run the other way.
% is scaled to controls: 0 for no effect and ±100 for the full control effect; potency is read from the fitted curve at half-maximal effect.

This assay is described as follows: Primary qHTS for delayed death inhibitors of the malarial parasite plastid, 96 hour incubation. As to conditions: P. falciparum luciferase reporter growth; series mostly up to 28.7 µM; activity change, negative = inhibition: at the top concentration. A digest of the protocol: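 P. falciparum expressing integrated firefly luciferase grown in erythrocytes (2% hematocrit, 0.05% parasitemia final) with compounds for 96 hours at 37 C, 5% CO2. Growth inhibition read as loss of luminescence after adding luciferase detection reagent.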
In general terms: Quantitative high-throughput screening tests each substance at several concentrations.
For `COc1ccccc1OCCC(=O)OCC(=O)NCc1ccccc1`, the “activity change, negative = inhibition” value is 45.9%.
Regarding `COC(=O)CNC(=O)c1ccccc1F`, the “activity change, negative = inhibition” value is 9.78%.
Same read-out and setting: then `CCn1cnc2scc(-c3ccc(C)c(C)c3)c2c1=O`, with 42%; and `CCCCn1c(N)c(N(CCOC)C(=O)c2cccc(S(=O)(=O)N(C)c3ccccc3)c2)c(=O)[nH]c1=O`, with -3.71%.
On to `COC(=O)c1c(-c2ccc(C)cc2)csc1N`, for which the Potency was 13.1 µM (active).
As to `C=CCn1c(SCCOc2ccc(OC)cc2)nnc1C(NC(=O)c1ccc(OC)cc1)C(C)C` (configuration not stated), the Potency is 10.4 µM (active).
Regarding `Cc1ccc2[nH]c(=O)c(CN(CC3COCCO3)C(=O)Nc3ccccc3C)cc2c1` (configuration not stated), the Potency was 0.465 µM (active).
Take `Cc1cccc(Cn2cnc3c(N)c(C)c(C)cc32)c1`: the Potency is 10.4 µM (active).
As to `O=C(Nc1ccc(N2CCOCC2)c(Cl)c1)c1ccc(S(=O)(=O)N2CCOCC2)cc1`, the “activity change, negative = inhibition” value was 6.03%.
The same measure, in the same setting: the result for `O=C(/C=C/c1ccccc1[N+](=O)[O-])OCC(=O)N1CCCC1` reads 4.58%; that for `O=C(Cc1cccc2ccccc12)NCCC1=CCCCC1`, 0%.
Regarding `CCOC(=O)c1ccc(NC(=O)CNC(=O)c2ccco2)cc1`, the “activity change, negative = inhibition” value was 254%.
For the compound `O=C1CC(c2cccc(F)c2)C2=C(CCCC2=O)N1` (configuration not stated), the Potency was 9.28 µM (active).
Turning to `CN=C1S/C(=C\c2c(OC)cc(OC)cc2OC)C(=O)N1C`, the “activity change, negative = inhibition” value was 14.8%.
Still for that read-out and setting: then `COCCNC(=O)c1ccc(S(=O)(=O)c2ccc(Cl)cc2)c(NC(C)=O)c1`, with 25.4%; and `COc1ccc(OCCC(=O)c2ccc(OC)cc2)cc1`, with 28.2%.
Consider `CC(C)(C)SCCSC1=CC(=O)CC(c2ccccc2)C1` (configuration not stated), for which the “activity change, negative = inhibition” value is 35.7%.
Consider `Cn1cc(C(=O)c2ccc(Cl)cc2Cl)cc1C(=O)NN`, for which the “activity change, negative = inhibition” value is -3.08%.
For the compound `Cc1onc(-c2ccccc2)c1C(=O)N1CCN(S(=O)(=O)c2ccccc2C(F)(F)F)CC1`, the “activity change, negative = inhibition” value is 3.53%.
Regarding `CC(=O)N1CCc2cc(S(=O)(=O)NC3CCCCC3)ccc21`, the “activity change, negative = inhibition” value was 27.2%.
On the same count and under the same terms, then `CCn1ccnc1CN(C)C(=O)c1cc(COc2ccc(-n3cncn3)cc2)on1`, with 14.7%.
`Cc1cc(C)nc(NS(=O)(=O)c2ccc(N3C(=O)C4CCCCC4C3=O)cc2)n1` (configuration not stated): the “activity change, negative = inhibition” value is 77.2%.
With `Cc1nc2ccccc2n1CC(=O)N/N=C/c1cccs1`, the Potency was 2.33 µM (active).
As for `CCOC(=O)c1nnn(-c2nonc2OC)c1-c1ccccc1`, the “activity change, negative = inhibition” value is -1.93%.
On the same count and under the same terms, the result for `O=C(NCc1cccc(Cl)c1)C1CCC(=O)N(C2CC2)C1` (configuration not stated) reads 35.7%.
As to `CC1CN(CC(=O)NC(C)c2ccccc2)CC(C)O1` (configuration not stated), the “activity change, negative = inhibition” value is 163%.
Still for that read-out and setting: then `Cn1c(-c2ccc(C(F)(F)F)cc2)cc2onc(-c3ccccc3)c2c1=O`, with 241%.
